Source: PubChem BioAssay AID1159580 (chemical genetic matrix, 2015)
Where “and” joins values, the source holds several entries; their conditions need not be identical. Equal entries are not always repeated. In all, about 5,500 compounds went through this assay and about 2,000 (36%) were called active. Roughly 18% stayed inconclusive and do not appear here. Rule as the data show it: active = normalized growth mostly below about 0.91 (no sharp cut-off); inconclusive = no clear call, values can overlap the other calls; inactive = mostly above about 0.92. Some of the results follow.

Experiment: chemical genetic growth profiling, strain panel (AID 1159580);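 also: tested at 20 µM; growth read once vehicle control cultures reached saturation at 30 °C; 1 = growth at the plate median or of vehicle wells; lower values mean less growth of the strain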
Details: S. cerevisiae deletion strains, growth OD

Measured: normalized growth

Cc1cc(=O)n(-c2ccccc2)n1C
inactive: locus YAL013W, strain DEP1, hits give low values 1.02 | locus YAL021C, strain ccr4, hits give low values 0.962 | locus YAL026C, strain drs2, hits give low values 1 | locus YAL030W, strain snc1, hits give low values 1 | locus YBL061C, strain skt5, hits give low values 0.992 | locus YBR009C, strain hhf1, hits give low values 1.06 | locus YBR021W, strain FUR4, hits give low values 1 | locus YBR023C, strain chs3, hits give low values 0.987 | locus YBR171W, strain sec66, hits give low values 0.987 | locus YBR229C, strain ROT2, hits give low values 1.01 | locus YBR231C, strain swc5, hits give low values 1.01 | locus YBR279W, strain paf1, hits give low values 0.995 | locus YCL011C, strain gbp2, hits give low values 0.995 | locus YCL016C, strain dcc1, hits give low values 0.979 | locus YCL029C, strain bik1, hits give low values 0.996 | locus YCL061C, strain MRC1, hits give low values 0.981 | locus YCL069W, strain vba3, hits give low values 0.997 | locus YCR088W, strain abp1, hits give low values 0.991 | locus YDL005C, strain med2, hits give low values 0.991 | locus YDL035C, strain GPR1, hits give low values 1.04 | locus YDL040C, strain nat1, hits give low values 0.991 | locus YDL074C, strain BRE1, hits give low values 1.02 | locus YDL101C, strain DUN1, hits give low values 0.999 | locus YDL185W, strain tfp1, hits give low values 0.994 | locus YDL192W, strain arf1, hits give low values 0.989 | locus YDR001C, strain nth1, hits give low values 0.983 | locus YDR069C, strain doa4, hits give low values 1.02 | locus YDR101C, strain arx1, hits give low values 0.983 | locus YDR137W, strain rgp1, hits give low values 0.978 | locus YDR159W, strain sac3, hits give low values 1.01 | locus YDR162C, strain NBP2, hits give low values 1.04 | locus YDR195W, strain ref2 0.998 | locus YDR297W, strain sur2, hits give low values 0.99 | locus YDR318W, strain mcm21, hits give low values 0.989 | locus YDR334W, strain swr1, hits give low values 0.986 | locus YDR335W, strain msn5, hits give low values 0.992 | locus YDR388W, hits give low values 0.986 | locus YDR392W, strain spt3, hits give low values 0.94 | locus YDR502C, strain sam2, hits give low values 0.994 | locus YEL003W, strain gim4, hits give low values 1 | locus YEL037C, strain rad23, hits give low values 0.995 | locus YEL061C, strain CIN8 (second series), hits give low values 0.99 | locus YEL061C, strain CIN8, hits give low values 1 | locus YER015W, strain faa2, hits give low values 0.985 | locus YER016W, strain bim1, hits give low values 0.996 | locus YER110C, hits give low values 0.987 | locus YER111C, strain swi4, hits give low values 0.984 | locus YER155C, strain BEM2 (second series), hits give low values 1.01 | locus YER155C, strain BEM2, hits give low values 1 | locus YER167W, strain BCK2, hits give low values 1.02 | locus YFR010W, strain ubp6, hits give low values 1 | locus YGL078C, strain dbp3, hits give low values 0.982 | locus YGL086W, strain mad1, hits give low values 0.989 | locus YGL167C, strain pmr1, hits give low values 0.996 | locus YGL173C, strain kem1, hits give low values 0.992 | locus YGL227W, strain vid30, hits give low values 0.993 | locus YGL240W, strain doc1, hits give low values 1 | locus YGL248W, strain PDE1, hits give low values 0.999 | locus YGL253W, strain hxk2, hits give low values 0.975 | locus YGR078C, strain PAC10, hits give low values 1 | locus YGR135W, strain pre9, hits give low values 1 | locus YGR229C, strain SMI1, hits give low values 1.04 | locus YGR252W, strain gcn5, hits give low values 1 | locus YHR013C, strain ard1, hits give low values 0.982 | locus YHR027C, strain rpn1, hits give low values 1.02 | locus YHR030C, strain SLT2, hits give low values 1.01 and 0.973 | locus YHR079C, strain IRE1 (second series), hits give low values 0.984 | locus YHR079C, strain IRE1, hits give low values 1.03 | locus YHR094C, strain hxt1, hits give low values 0.986 | locus YHR129C, strain ARP1, hits give low values 1.01 | locus YHR142W, strain chs7, hits give low values 0.963 | locus YHR200W, strain rpn10, hits give low values 1 | locus YIL066C, strain RNR3, hits give low values 1.04 | locus YIL073C, strain SPO22, hits give low values 1.03 | locus YIL125W, strain kgd1, hits give low values 0.986 | locus YIR030C, strain dcg1, hits give low values 0.987 | locus YJL095W, strain BCK1 (second series), hits give low values 0.999 | locus YJL095W, strain BCK1, hits give low values 1 and 1.01 | locus YJL115W, strain asf1, hits give low values 0.994 | locus YJL129C, strain trk1, hits give low values 0.978 | locus YJL134W, strain LCB3, hits give low values 1.01 | locus YJL154C, strain vps35, hits give low values 0.991 | locus YJL164C, strain tpk1, hits give low values 1.02 | locus YJL166W, strain qcr8, hits give low values 0.953 | locus YJL168C, strain set2, hits give low values 0.983 | locus YJL187C, strain SWE1 (second series), hits give low values 0.987 | locus YJL187C, strain SWE1, hits give low values 0.996 | locus YJR043C, strain POL32, hits give low values 1.04
